PubChem BioAssay AID1159580 (chemical genetic matrix, 2015)
Screen size: about 5,500 compounds; about 2,000 (36%) were called active. Inconclusive results (about 18%) are left out. Cut-off read from the data, not from the text of the source: active = normalized growth mostly below about 0.91 (no sharp cut-off); inconclusive = no clear call, values can overlap the other calls; inactive = mostly above about 0.92. The list shows a part of the results.

Experiment: chemical genetic growth profiling, strain panel (AID 1159580);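 note: tested at 20 µM; growth read once vehicle control cultures reached saturation at 30 °C; 1 = growth at the plate median or of vehicle wells; lower values mean less growth of the strain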
Conditions: S. cerevisiae deletion strains, growth OD

Measured: normalized growth

CC1=NS(=O)(=O)c2cc(Cl)ccc2N1
inactive: locus YAL021C, strain ccr4, active compounds read low 0.919 | locus YAL026C, strain drs2, active compounds read low 0.972 | locus YAL030W, strain snc1, active compounds read low 0.987 | locus YAL040C, strain CLN3, active compounds read low 1 | locus YBL061C, strain skt5, active compounds read low 0.984 | locus YBR009C, strain hhf1, active compounds read low 0.984 | locus YBR023C, strain chs3, active compounds read low 0.971 | locus YBR171W, strain sec66, active compounds read low 0.972 | locus YBR231C, strain swc5, active compounds read low 0.995 | locus YBR279W, strain paf1, active compounds read low 0.952 | locus YCL011C, strain gbp2, active compounds read low 0.985 | locus YCL016C, strain dcc1, active compounds read low 0.976 | locus YCL061C, strain MRC1 (second series), active compounds read low 0.995 | locus YCL069W, strain vba3, active compounds read low 0.967 | locus YCR088W, strain abp1, active compounds read low 0.971 | locus YDL005C, strain med2, active compounds read low 0.972 | locus YDL040C, strain nat1, active compounds read low 0.958 | locus YDR001C, strain nth1, active compounds read low 0.967 | locus YDR069C, strain doa4, active compounds read low 0.937 | locus YDR137W, strain rgp1, active compounds read low 0.957 | locus YDR150W, strain NUM1, active compounds read low 1.01 | locus YDR159W, strain sac3, active compounds read low 0.936 | locus YDR195W, strain ref2 0.899 | locus YDR297W, strain sur2, active compounds read low 0.974 | locus YDR334W, strain swr1, active compounds read low 0.936 | locus YDR335W, strain msn5, active compounds read low 0.971 | locus YDR363W, strain ESC2, active compounds read low 0.973 | locus YDR392W, strain spt3, active compounds read low 0.971 | locus YEL003W, strain gim4, active compounds read low 0.984 | locus YEL037C, strain rad23, active compounds read low 0.944 | locus YEL061C, strain CIN8 (second series), active compounds read low 0.972 | locus YER002W, strain NOP16, active compounds read low 0.999 | locus YER015W, strain faa2, active compounds read low 0.971 | locus YER016W, strain bim1, active compounds read low 0.963 | locus YER111C, strain swi4, active compounds read low 0.99 | locus YER155C, strain BEM2 (second series), active compounds read low 0.994 | locus YFR010W, strain ubp6, active compounds read low 0.946 | locus YGL167C, strain pmr1, active compounds read low 0.95 | locus YGL173C, strain kem1, active compounds read low 0.995 | locus YGL227W, strain vid30, active compounds read low 0.967 | locus YGL240W, strain doc1, active compounds read low 0.953 | locus YGL253W, strain hxk2, active compounds read low 0.951 | locus YGR078C, strain PAC10, active compounds read low 1.01 | locus YHR013C, strain ard1, active compounds read low 0.925 | locus YHR027C, strain rpn1, active compounds read low 0.977 | locus YHR030C, strain SLT2, active compounds read low 0.96 | locus YHR079C, strain IRE1, active compounds read low 0.969 | locus YHR142W, strain chs7, active compounds read low 0.948 | locus YJL092W, strain hpr5, active compounds read low 0.986 | locus YJL095W, strain BCK1 (second series), active compounds read low 0.961 | locus YJL095W, strain BCK1, active compounds read low 0.974 | locus YJL115W, strain asf1, active compounds read low 0.948 | locus YJL129C, strain trk1, active compounds read low 0.975 | locus YJL154C, strain vps35, active compounds read low 0.989 | locus YJL164C, strain tpk1, active compounds read low 0.977 | locus YJL166W, strain qcr8, active compounds read low 0.963 | locus YJL187C, strain SWE1, active compounds read low 0.979 | locus YJR066W, strain TOR1, active compounds read low 0.948 | locus YJR075W, strain HOC1, active compounds read low 0.991 | locus YKL160W, strain elf1, active compounds read low 0.981 | locus YKR026C, strain gcn3, active compounds read low 0.958 | locus YKR091W, strain srl3, active compounds read low 0.969 | locus YLL001W, strain dnm1, active compounds read low 0.969 | locus YLL026W, active compounds read low 0.985 | locus YLL041C, strain sdh2, active compounds read low 0.981 | locus YLR027C, strain aat2, active compounds read low 0.975 | locus YLR113W, strain HOG1, active compounds read low 0.951 | locus YLR221C, strain rsa3, active compounds read low 0.986 | locus YLR258W, strain gsy2, active compounds read low 0.971 | locus YLR262C, strain YPT6 (second series), active compounds read low 0.961 | locus YLR320W, strain mms22, active compounds read low 0.971 | locus YLR342W, strain FKS1, active compounds read low 0.992 | locus YLR357W, strain rsc2, active compounds read low 0.944 | locus YLR370C, strain arc18, active compounds read low 0.963 | locus YLR384C, strain iki3, active compounds read low 0.984 | locus YML120C, strain ndi1, active compounds read low 0.98 | locus YMR058W, strain fet3, active compounds read low 0.97 | locus YMR125W, strain sto1, active compounds read low 0.955 | locus YMR129W, active compounds read low 0.955 | locus YMR205C, strain PFK2, active compounds read low 0.966 | locus YMR231W, strain pep5, active compounds read low 0.963 | locus YMR307W, strain GAS1, active compounds read low 0.993 | locus YNL071W, strain lat1, active compounds read low 0.949 | locus YNL175C, strain NOP13, active compounds read low 1 | locus YNL183C, strain NPR1, active compounds read low 0.906 | locus YNL197C, strain WHI3, active compounds read low 0.996 | locus YNL209W, strain ssb2, active compounds read low 0.979 | locus YNL224C, strain SQS1, active compounds read low 1 | locus YNL248C, strain rpa49, active compounds read low 0.998 | locus YNL322C, strain KRE1 (second series), active compounds read low 0.966 | locus YNL322C, strain KRE1, active compounds read low 0.953 | locus YNR049C, strain mso1, active compounds read low 0.974 | locus YOR001W, strain rrp6, active compounds read low 0.958 | locus YOR070C, strain gyp1, active compounds read low 0.99 | locus YOR080W, strain dia2, active compounds read low 0.942 | locus YOR083W, strain WHI5 (second series), active compounds read low 1.02 | locus YOR083W, strain WHI5, active compounds read low 0.958 | locus YOR106W, strain vam3, active compounds read low 0.983 | locus YOR231W, strain MKK1, active compounds read low 0.978 | locus YOR265W, strain rbl2, active compounds read low 0.975 | locus YOR270C, strain vph1, active compounds read low 0.888 | locus YOR290C, strain snf2, active compounds read low 0.965 | locus YPL051W, strain arl3, active compounds read low 0.994 | locus YPL055C, strain LGE1, active compounds read low 0.987 | locus YPL078C, strain atp4, active compounds read low 0.985 | locus YPL106C, strain sse1, active compounds read low 0.92 | locus YPL240C, strain hsp82, active compounds read low 0.967 | locus YPL241C, strain CIN2, active compounds read low 0.992 | locus YPL256C, strain CLN2, active compounds read low 0.97
